Measured values from PubChem BioAssay AID1159580 (chemical genetic matrix, 2015).
Out of some 5,500 compounds screened, about 2,000 (36%) were called active. About 18% were inconclusive and are not listed. Cut-off read from the data, not from the text of the source: active = normalized growth mostly below about 0.91 (no sharp cut-off); inconclusive = no clear call, values can overlap the other calls; inactive = mostly above about 0.92. The list shows a part of the results.

Assay: chemical genetic growth profiling, strain panel (AID 1159580);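 note: tested at 20 µM; growth read once vehicle control cultures reached saturation at 30 °C; 1 = growth at the plate median or of vehicle wells; lower values mean less growth of the strain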
Conditions: S. cerevisiae deletion strains, growth OD
[1] = locus YAL013W, strain DEP1, active compounds read low
[2] = locus YAL040C, strain CLN3, active compounds read low
[3] = locus YCL061C, strain MRC1 (second series), active compounds read low
[4] = locus YDR363W, strain ESC2, active compounds read low
[5] = locus YER002W, strain NOP16, active compounds read low
[6] = locus YGR078C, strain PAC10, active compounds read low
[7] = locus YMR263W, strain SAP30, active compounds read low
[8] = locus YMR307W, strain GAS1, active compounds read low
[9] = locus YNL175C, strain NOP13, active compounds read low
[10] = locus YNL197C, strain WHI3, active compounds read low
[11] = locus YNL224C, strain SQS1, active compounds read low
[12] = locus YOR083W, strain WHI5 (second series), active compounds read low

Measured: normalized growth

Cc1ccccc1N1CCN(S(=O)(=O)C[C@]23CCC(CC2NC(=O)[C@@H](N)CCS(C)(=O)=O)C3(C)C)CC1 (stereo partly specified)
inactive: [1] 0.995 | [2] 1.01 | [3] 1 | [4] 1 | [5] 1.04 | [6] 0.999 | locus YGR229C, strain SMI1, active compounds read low 1 | [7] 0.995 | [8] 0.99 | [9] 1.01 | [10] 1.01 | [11] 1.01 | locus YNL322C, strain KRE1, active compounds read low 0.99 | [12] 1.04

CCCN(CCC)C1Cc2cc(OC)c(OC)cc2C1
inactive: [1] 0.961 | [2] 1.05 | [3] 0.988 | [4] 0.974 | [5] 1.04 | [7] 0.985 | [8] 0.995 | [9] 1.02 | [10] 0.983 | [11] 0.994 | [12] 0.995

Clc1ccc(C(Cn2ccnc2)OCc2ccsc2Cl)c(Cl)c1 (stereo unspecified)
active: locus YAL021C, strain ccr4, active compounds read low 0.0615 | locus YAL026C, strain drs2, active compounds read low 0.0595 | locus YAL030W, strain snc1, active compounds read low 0.058 | locus YBL061C, strain skt5, active compounds read low 0.0605 | locus YBR009C, strain hhf1, active compounds read low 0.0623 | locus YBR023C, strain chs3, active compounds read low 0.0625 | locus YBR171W, strain sec66, active compounds read low 0.077 | locus YBR231C, strain swc5, active compounds read low 0.0613 | locus YBR279W, strain paf1, active compounds read low 0.0605 | locus YCL011C, strain gbp2, active compounds read low 0.0554 | locus YCL016C, strain dcc1, active compounds read low 0.0612 | locus YCL061C, strain MRC1, active compounds read low 0.0623 | locus YCL069W, strain vba3, active compounds read low 0.0601 | locus YCR088W, strain abp1, active compounds read low 0.0619 | locus YDL005C, strain med2, active compounds read low 0.0727 | locus YDL040C, strain nat1, active compounds read low 0.0591 | locus YDR001C, strain nth1, active compounds read low 0.0593 | locus YDR069C, strain doa4, active compounds read low 0.0605 | locus YDR137W, strain rgp1, active compounds read low 0.0897 | locus YDR159W, strain sac3, active compounds read low 0.0897 | locus YDR195W, strain ref2 0.109 | locus YDR297W, strain sur2, active compounds read low 0.0576 | locus YDR334W, strain swr1, active compounds read low 0.0622 | locus YDR335W, strain msn5, active compounds read low 0.0604 | locus YDR392W, strain spt3, active compounds read low 0.0929 | locus YEL003W, strain gim4, active compounds read low 0.0528 | locus YEL037C, strain rad23, active compounds read low 0.0589 | locus YEL061C, strain CIN8 (second series), active compounds read low 0.0607 | locus YER015W, strain faa2, active compounds read low 0.0602 | locus YER016W, strain bim1, active compounds read low 0.0611 | locus YER111C, strain swi4, active compounds read low 0.0729 | locus YER155C, strain BEM2 (second series), active compounds read low 0.0863 | locus YFR010W, strain ubp6, active compounds read low 0.0638 | locus YGL167C, strain pmr1, active compounds read low 0.0775 | locus YGL173C, strain kem1, active compounds read low 0.0679 | locus YGL227W, strain vid30, active compounds read low 0.0627 | locus YGL240W, strain doc1, active compounds read low 0.0751 | locus YGL253W, strain hxk2, active compounds read low 0.0532 | locus YHR013C, strain ard1, active compounds read low 0.116 | locus YHR027C, strain rpn1, active compounds read low 0.0631 | locus YHR030C, strain SLT2, active compounds read low 0.1 | locus YHR079C, strain IRE1, active compounds read low 0.111 | locus YHR142W, strain chs7, active compounds read low 0.0682 | locus YJL092W, strain hpr5, active compounds read low 0.058 | locus YJL095W, strain BCK1 (second series), active compounds read low 0.0564 | locus YJL095W, strain BCK1, active compounds read low 0.131 | locus YJL115W, strain asf1, active compounds read low 0.0715 | locus YJL129C, strain trk1, active compounds read low 0.0844 | locus YJL154C, strain vps35, active compounds read low 0.0606 | locus YJL164C, strain tpk1, active compounds read low 0.0589 | locus YJL166W, strain qcr8, active compounds read low 0.0614 | locus YJL187C, strain SWE1, active compounds read low 0.058 | locus YJR066W, strain TOR1, active compounds read low -0.00364 | locus YKL160W, strain elf1, active compounds read low 0.0664 | locus YKR026C, strain gcn3, active compounds read low 0.0641 | locus YKR091W, strain srl3, active compounds read low 0.0588 | locus YLL001W, strain dnm1, active compounds read low 0.0592 | locus YLL026W, active compounds read low 0.0585 | locus YLL041C, strain sdh2, active compounds read low 0.0592 | locus YLR027C, strain aat2, active compounds read low 0.0566 | locus YLR113W, strain HOG1, active compounds read low 0.175 | locus YLR221C, strain rsa3, active compounds read low 0.0562 | locus YLR258W, strain gsy2, active compounds read low 0.0592 | locus YLR262C, strain YPT6 (second series), active compounds read low 0.0854 | locus YLR320W, strain mms22, active compounds read low 0.083 | locus YLR342W, strain FKS1, active compounds read low 0.063 | locus YLR357W, strain rsc2, active compounds read low 0.114 | locus YLR370C, strain arc18, active compounds read low 0.0594 | locus YLR384C, strain iki3, active compounds read low 0.0608 | locus YML120C, strain ndi1, active compounds read low 0.0591 | locus YMR058W, strain fet3, active compounds read low 0.0582 | locus YMR125W, strain sto1, active compounds read low 0.0724 | locus YMR129W, active compounds read low 0.057 | locus YMR205C, strain PFK2, active compounds read low 0.0885 | locus YMR231W, strain pep5, active compounds read low 0.0835 | locus YNL071W, strain lat1, active compounds read low 0.0601 | locus YNL183C, strain NPR1, active compounds read low -4.4e-05 | locus YNL209W, strain ssb2, active compounds read low 0.0596 | locus YNL248C, strain rpa49, active compounds read low 0.0715 | locus YNL322C, strain KRE1 (second series), active compounds read low 0.0708 | locus YNR049C, strain mso1, active compounds read low 0.0574 | locus YOR001W, strain rrp6, active compounds read low 0.0652 | locus YOR070C, strain gyp1, active compounds read low 0.0829 | locus YOR080W, strain dia2, active compounds read low 0.0656 | locus YOR083W, strain WHI5, active compounds read low 0.0618 | locus YOR106W, strain vam3, active compounds read low 0.0631 | locus YOR231W, strain MKK1, active compounds read low 0.107 | locus YOR265W, strain rbl2, active compounds read low 0.0575 | locus YOR270C, strain vph1, active compounds read low 0.0903 | locus YOR290C, strain snf2, active compounds read low 0.074 | locus YPL051W, strain arl3, active compounds read low 0.0604 | locus YPL078C, strain atp4, active compounds read low 0.0629 | locus YPL106C, strain sse1, active compounds read low 0.0945 | locus YPL240C, strain hsp82, active compounds read low 0.0568 | locus YPL256C, strain CLN2, active compounds read low 0.133

Clc1ccc(C(c2ccc(Cl)cc2)n2cc[n+](CC(OCc3ccc(Cl)cc3Cl)c3ccc(Cl)cc3Cl)c2)cc1 (stereo unspecified)
inactive: [5] 1.01
active: [2] 0.071 | [3] 0.0506 | [4] 0.0687 | [6] 0.0555 | locus YJR075W, strain HOC1, active compounds read low 0.0686 | [8] 0.0652 | [9] 0.0668 | [10] 0.0718 | [11] 0.0691 | [12] 0.0706
